Screening results (PubChem)
This is a sample that favours compounds with a hit; in the whole collection about 14% have one here.
HCMV inh: qHTS Assay for inhibitors of the human cytomegalovirus (HCMV); activity change, negative = inhibition, % at 57.5 µM; HFF cells, HCMV-luciferase reporter, 72 h; stronger effect = lower value; 410,000 tested, 4.5% active; in the data active = activity change below about -60%; inconclusive = no clear call, values can overlap the other calls; inactive = above about -39%
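Two compound doses tested in HFFs infected with HCMV-luciferase, MOI 1 PFU/cell, 72 h at 37C. Lysate luminescence read with OneGlo; data normalized against buffer-only and 10uM Salinomycin inhibitor controls.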
Sm TGR inh: qHTS Assay for the Inhibitors of Schistosoma Mansoni Peroxiredoxins; Schistosoma mansoni thioredoxin glutathione reductase (TGR), Q962Y6; purified TGR, DTNB reduction, TNB absorbance 405 nm; Potency, µM (top dose mostly 114 µM), for the others: at the highest dose activity change, negative = inhibition, hits mostly inhibitors; 360,000 tested, 3% active; note: potency is the fitted concentration of half-maximal effect; nearly all actives have a fitted effect of over 60% in size
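TGR 20 nM + NADPH 100 uM (dispensed conc.), cpd preinc 15 min RT; start with NADPH (500 uM addition) then DTNB (15 mM addition). Kinetic TNB absorbance, 405 nm filter. Four-parameter Hill fit across titration.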
Pf growth 48h: Primary qHTS for delayed death inhibitors of the malarial parasite plastid, 48 hour incubation. Potency, µM (titrated, usually from 28.7 µM), without a hit: at the highest dose activity change, negative = inhibition, actives largely listed as inhibitors. P. falciparum luciferase growth in erythrocytes, 48 h. AID 504832, 2011. 310,000 tested, 5.9% active; note: potency is the fitted concentration of half-maximal effect
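Cell-based growth assay: transgenic P. falciparum expressing firefly luciferase, cultured in red cells within RPMI 1640 containing 0.5% w/v Albumax, 24 mM bicarbonate and gentamycin. A drop in luciferase activity indicates inhibition.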
Pf growth 96h: Primary qHTS for delayed death inhibitors of the malarial parasite plastid, 96 hour incubation; P. falciparum luciferase reporter growth, 96 h; Potency, µM (doses to about 28.7 µM), for the others: at the top dose activity change, negative = inhibition, hits mostly inhibitors; AID 504834, 2011; 320,000 tested, 6.9% active; note: potency is the fitted concentration of half-maximal effect
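Infected RBCs, 2% Hct / 0.05% parasitemia final; luciferase-reporter P. falciparum; cpd 96 h, 37 C, 5% CO2; luciferase detection reagent; luminescence.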
FBPA Giardia inh: qHTS Assay for Inhibitors of Fructose-1,6-bisphosphate Aldolase from Giardia Lamblia; purified Giardia FBPA; Potency, µM (highest dose often 59.6 µM), for inactives: at the top dose activity, negative = inhibition, hits mostly inhibitors; 290,000 tested, 0.71% active; AID 2451, 2010; note: potency is the fitted concentration of half-maximal effect; nearly all actives have a fitted effect of over 55% in size
Target sequence (A8B2U2 whole entry, looked up): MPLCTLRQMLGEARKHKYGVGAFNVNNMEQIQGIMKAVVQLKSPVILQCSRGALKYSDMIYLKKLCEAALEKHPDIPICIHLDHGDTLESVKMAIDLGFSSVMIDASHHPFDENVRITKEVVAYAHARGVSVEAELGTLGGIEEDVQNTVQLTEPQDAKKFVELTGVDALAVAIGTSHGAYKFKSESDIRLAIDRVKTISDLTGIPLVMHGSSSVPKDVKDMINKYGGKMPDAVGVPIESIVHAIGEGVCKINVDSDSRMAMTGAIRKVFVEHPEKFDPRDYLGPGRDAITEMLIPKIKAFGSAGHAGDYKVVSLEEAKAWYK
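40 nM FBPA preincubated 10 min at RT with compound (up to 57.5 uM final), then substrate plus GAPDH/TPI/NAD/arsenate coupling and diaphorase/resazurin added. Fluorescence read after 20 min at RT, 525/598 nm.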
Numbers without * were called inactive; ? = inconclusive; . = not tested or not shown; ! = not active in a repeat; [ ] = dose if it differs, or a comment. Unless noted, calls come from the whole dose curve; as a rule, active = well fitted curve in the direction sought with a large enough effect; inconclusive = small, poorly fitted or top-dose-only effect, or another doubt; inactive = no such curve, though single readings can be large; an effect the other way counts as inactive or inconclusive. % is set by controls: 0 for no effect and ±100 for the full control effect.

SMILES	HCMV inh	Sm TGR inh	Pf growth 48h	Pf growth 96h	FBPA Giardia inh
COc1cccc2cc(C(=O)C3=C(O)C(=O)N(Cc4ccco4)C3c3cccnc3)oc12 (centres undefined)	.	25.1µM*	-2.2%	0.4%	10.5%
O=C(C=Cc1ccccn1)c1ccccc1	51.9	.	.	.	.
N#C/C(=C\C=C\c1ccccc1)C(=O)N1CCCC1	?	-13.8%	7.38µM*	?	-6.1%
COC(=O)Cn1c(=NC(=O)c2ccc([N+](=O)[O-])s2)sc2cc(Br)ccc21	.	-2.3%	?	0.828µM*	2.0%
Cc1ccc(CCNC(=O)Cn2nc(C)c3c(C)n(-c4ccc(C)cc4)nc3c2=O)cc1	0.0	10.1%	.	.	.
CCOc1ccc(C(C)=O)cc1COC(=O)C1=COCCO1	10.1	28.2µM*	?	?	18.9%
C=CCOc1nc(-c2ccncc2)nc2ccccc12	20.8	-15.1%	7.38µM*	17.9%	6.6%
CSC1=C(C#N)C(c2ccc(C)s2)CC(=O)N1 (centres undefined)	-27.5	-3.6%	12.2%	2.33µM*	1.8%
CCOc1cc(C(=O)OC(C(=O)NC(=O)NC)c2ccccc2)ccc1OCC(=O)N1CCOCC1 (centres undefined)	34.3	.	.	.	.
Cc1cc(C)n(-c2nc3ccccc3c(=O)n2OCC(C)C)n1	?	-11.3%	17.5%	7.8%	5.0%
Nc1ncnc2c1nc(N1CCCCC1)n2[C@@H]1O[C@@H]2COP(=O)(O)O[C@H]2[C@H]1O	.	.	.	.	-1.0%
COc1ccc(C(C(=O)NC2CCCC2)N(C(=O)c2snc(C(N)=O)c2N)c2ccccc2OC)cc1OC (centres undefined)	-25.1	-11.4%	9.28µM*	1.3%	.
O=C(NCCC1=CCCCC1)C1CCCN(S(=O)(=O)c2cnc[nH]2)C1 (centres undefined)	38.3	0.0%	.	11.7µM*	0.0%
O=c1cc(CCl)nc(Cc2c(Cl)cccc2Cl)[nH]1	-92.8*	.	.	.	.
COc1ccc(NC(=O)COC(=O)c2ccccc2SCC(=O)N2CCCC2)cc1	-16.7	7.7%	11.4%	0.1%	.
CCOc1ccccc1CNC(=O)c1c(C)oc2ncnc(N3CCOCC3)c12	?	8.8%	.	.	.
O=C1/C(=C\c2cccc(O)c2)SC(=S)N1Cc1ccccc1	-74.3*	0.3%	?	-67.8%	1.9%
CCOc1cc(C(=S)N2CCOCC2)ccc1OS(=O)(=O)c1ccc(NC(C)=O)cc1	-82.8*	9.7%	0.0%	-23.5%	6.3%
Cn1nnnc1Sc1ncnc2scc(-c3cccc4c3sc3ccccc34)c12	-91.8*	.	.	.	.
COc1ccc(CCC(=O)OCC(=O)Nc2c(C)n(C)n(-c3ccccc3)c2=O)cc1	17.7	-0.1%	-3.2%	11.1%	.
COc1cc(NC(=O)C2CCCN(S(=O)(=O)c3cnc[nH]3)C2)cc(OC)c1 (centres undefined)	-21.1	-12.1%	.	-12.3%	-1.2%
O=C(c1cccc(S(=O)(=O)NCc2ccccc2)c1)N1CCN(Cc2ccccc2)CC1	-96.7*	-16.8%	-7.9%	.	1.8%
Cc1ccc(Sc2ncccc2C(=O)O)cc1C	-67.0*	5.4%	-1.7%	58.5%	-0.3%
COc1cc2c(cc1OC)C(=O)OC2	.	.	.	.	-0.1%
CCOc1ccccc1CNC(=O)C1CCN(C(=O)N2CC(CC)Oc3ccc(C)cc32)CC1 (centres undefined)	16.2	0.5%	.	.	.
SMILES	HCMV inh	Sm TGR inh	Pf growth 48h	Pf growth 96h	FBPA Giardia inh
O=C(COC(=O)c1ccccc1SCC(=O)N1CCCC1)NCc1ccccc1	-31.7	-0.1%	?	6.1%	.
COc1cc(OC)c2c(C)cc(=O)oc2c1C(CCN1CCOCC1)c1ccc2c(c1)OCO2 (centres undefined)	22.8	7.5%	?	?	7.2%
Cc1nnc(SCC(=O)Nc2sc3c(c2C#N)CCCC3)[nH]c1=O	-16.8	-1.6%	6.6%	14.7µM*	5.3%
O=C(c1ccc2c(=O)n(Cc3ccco3)c(=S)[nH]c2c1)N1CCN(c2ccccc2)CC1	16.6	-26.1%	6.6%	11.7µM*	-3.5%
Cc1ccnc(NC(=S)NC(=O)/C=C/c2ccc(Cl)cc2)c1	20.7	4.0%	57.2%	4.15µM*	6.0%
Cc1cccc(C)c1-n1c(C)cc(/C=N/NC(=O)CSc2ncccn2)c1C	-3.8	-8.4%	?	0.0%	-13.9%
CC(C)(C)OC(=O)C[C@H]1C/C=C\C[C@@H](CC(=O)NCCO)C(=O)N[C@H](Cc2ccccc2)COC1=O	-60.8*	.	.	.	.
O=C(Nc1ccc2c(c1)CCCN2C(=O)c1cccs1)c1ccc(F)c(F)c1	?	-1.6%	.	.	.
CC1CC(C)(O)CC(C(O)CC2CC(=O)NC(=O)C2)C1=O (centres undefined)	-74.8*	.	.	.	.
O=C(O)c1cccnc1SCc1ccc([N+](=O)[O-])cc1	66.4	-6.6%	37.7%	1.4%	5.2%
Cc1cc(C)cc(NC(=O)C2(c3ccccc3)CC2(Cl)Cl)c1 (centres undefined)	7.6	-17.9%	4.65µM*	2.33µM*	-0.8%
CCCCNC(=O)O[C@H]1CC[C@@]23CCCN2C(=O)CCC[C@H]3[C@H]1Cc1ccccc1	-17.1	.	.	.	.
Cc1cc(C)cc(C(=O)Nc2c3c(nn2-c2ccccc2C)CS(=O)(=O)C3)c1	-9.5	-34.8%	.	.	.
CCCC[C@H](NC(=O)[C@H](CC(C)C)NC(=O)CNC(=O)[C@@H](NC(=O)[C@H](Cc1ccccc1)NC(=O)[C@H](CO)NC(=O)[C@@H](N)CC(=O)O)C(C)C)C(N)=O	.	.	.	.	-0.8%
CCN(CC)S(=O)(=O)c1ccc(N2CCCC2)c(NC(=O)c2nn(C)c(=O)c3ccccc23)c1	-10.1	-35.9%	13.1µM*	13.1µM*	.
Cc1cccc2sc(NNC(=O)c3cc(-c4cccs4)nc4ccccc34)nc12	-68.4*	-14.7%	?	4.15µM*	0.5%
Nc1cc(=O)[nH]c(SCC(=O)N2N=C(c3ccc(Cl)cc3)CC2c2ccco2)n1 (centres undefined)	?	.	-26.3%	-15.5%	1.4%
O=C1c2ccccc2C(=O)N1CSc1nnc2c3ccccc3n(CCc3ccccc3)c2n1	.	-4.9%	10.6%	.	0.8%
Cc1ccc(S(=O)(=O)N2CCN(C(=O)COc3ccc(-c4nnco4)cc3)CC2)cc1	6.1	7.0%	?	?	10.5%
CC(Oc1ccccc1)C(=O)Nc1nc(-c2ccccn2)cs1 (centres undefined)	?	-11.6%	1.85µM*	2.33µM*	.
CCOC(=O)Cc1ccc(NC(=O)c2ccc(C(C)(C)C)cc2)cc1	-88.0*	4.2%	4.15µM*	.	-14.4%
COc1ccc(N2CC(C(=O)N[C@@H](CC(C)C)C(=O)NC3CCCC3)CC2=O)cc1 (some centres undefined)	-14.0	0.1%	?	?	.
